ST2 IL33 inh: IL1RL1 inhibition. AID 1259354. inhibition, % for hits at 17 µM. AlphaLISA ST2-Fc/biotin-IL-33 interaction, 1 h. 78,000 compounds, 2.3% hits; in the data active = inhibition above about 30%
Target sequence (Q01638 whole entry, looked up): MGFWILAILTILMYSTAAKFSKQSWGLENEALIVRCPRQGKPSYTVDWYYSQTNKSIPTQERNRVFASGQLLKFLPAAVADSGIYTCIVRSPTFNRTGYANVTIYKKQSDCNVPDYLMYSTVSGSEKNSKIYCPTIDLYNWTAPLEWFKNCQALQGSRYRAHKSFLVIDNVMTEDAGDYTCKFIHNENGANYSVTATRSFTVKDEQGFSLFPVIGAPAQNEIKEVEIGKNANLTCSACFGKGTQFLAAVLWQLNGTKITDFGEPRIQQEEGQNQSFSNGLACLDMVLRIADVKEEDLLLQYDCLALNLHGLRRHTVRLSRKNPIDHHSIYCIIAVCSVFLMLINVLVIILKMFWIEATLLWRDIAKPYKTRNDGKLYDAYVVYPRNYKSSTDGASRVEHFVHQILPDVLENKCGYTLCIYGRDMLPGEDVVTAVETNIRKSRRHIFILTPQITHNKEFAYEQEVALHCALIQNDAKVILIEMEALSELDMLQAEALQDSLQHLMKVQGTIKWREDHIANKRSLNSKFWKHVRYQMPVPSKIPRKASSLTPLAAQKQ
* = called active by the depositor; ! = repeats disagree. Many of the other results were omitted from the sample, so hits are more common in it than they were.

Screening CCOc1ccc(/C=C2\N=C(c3cccc(I)c3)OC2=O)cc1 returned ST2 IL33 inh inactive.
Cc1cc(C)n(Cc2ccc(C(=O)N3CCCC(O)(CO)C3)cc2)n1 (stereo not drawn) was read as ST2 IL33 inh inactive.
For CCNC(=O)c1cccc(-n2ccc(-c3cccnc3)n2)c1 the results were ST2 IL33 inh inactive.
CSC1=N/C(=C\c2ccccc2OCc2ccccc2)C(=O)S1 was read as ST2 IL33 inh 64.0%*.
For O=C1CCC(C(=O)N2CCC3(CCCN(CCC4CCCCC4)C3)C2)=NN1 (stereo not drawn) the results were ST2 IL33 inh inactive.
Screening O=C(Cn1cnc2c(cnn2-c2ccc(Cl)cc2)c1=O)c1ccc(Cl)cc1 returned ST2 IL33 inh inactive.
Screening Cc1ccc(NCC2OCc3ccccc3CO2)cc1 returned ST2 IL33 inh 97.0%*.
Screening CC1(C)Cc2cccc(CN3CCC(n4cc(CO)nn4)CC3)c2O1 returned ST2 IL33 inh inactive.
Screening O=C(Nc1ccc(F)cc1F)c1ccccc1I returned ST2 IL33 inh inactive.
For O=C(Nc1ccc(-c2ccc(O)cc2)cc1)c1ccccc1 the results were ST2 IL33 inh inactive.
`CCCC(=O)C1=C(SCC)CC(C)(C)CC1=O` gave ST2 IL33 inh inactive.
For COc1cc2[nH]c3c(=O)n(CCC(=O)NCCc4ccc(S(N)(=O)=O)cc4)cnc3c2cc1OC the results were ST2 IL33 inh inactive.
Clc1ccc(-c2nnc(-c3cccc(Br)c3)o2)cc1 was read as ST2 IL33 inh inactive.
`COc1ccc(/C=C(\C#N)c2nc3ccc(C)cc3[nH]2)cc1O` gave ST2 IL33 inh 46.0%*.
Screening O=[N+]([O-])c1ccc(N2CCN(Cc3ccc(Br)o3)CC2)cc1 returned ST2 IL33 inh 38.0%*.
`O=C(O)c1ccc(N2C(=O)c3nccnc3C2=O)cc1` gave ST2 IL33 inh inactive.
`Cc1ccc(S(=O)(=O)N2CCSC2c2ccccc2Cl)c(C)c1` (stereo not drawn) gave ST2 IL33 inh inactive.
Screening CCC(C)OC(=O)C1=C(C)NC2=C(C(=O)C(C(=O)OC)C(C)C2)C1c1cccc(F)c1 (stereo not drawn) returned ST2 IL33 inh inactive.
O=[N+]([O-])c1ccc(S(=O)(=O)NCCc2cccc(Cl)c2)cc1 was read as ST2 IL33 inh inactive.
`O=C(Cn1c(=O)oc2ccccc21)Nc1ccc(Cl)cc1Cl` gave ST2 IL33 inh 46.0%*.
Screening CCc1nc(NCCN(CC)CC)c(C#N)c2c1CCCC2 returned ST2 IL33 inh inactive.
For CC(Cn1cccn1)C(=O)N1CCc2c(nc(-c3ccccn3)[nH]c2=O)C1 (stereo not drawn) the results were ST2 IL33 inh inactive.
Screening CNC(=O)c1cccnc1N1CCC(N2CCCC(C(=O)N3CCCC3)C2)CC1 (stereo not drawn) returned ST2 IL33 inh 33.0%*.
For CCO[C@H]1[C@H](NC(=O)c2cccnc2)c2ccccc2C12CCN(C(=O)c1ocnc1C)CC2 the results were ST2 IL33 inh inactive.
`O=C1C2CCCN2C(c2cccs2)N1c1ccc(Cl)c(Cl)c1` (stereo not drawn) gave ST2 IL33 inh inactive.
For CCc1csc(CNC(=O)c2ccc(N(C)C)nc2)n1 the results were ST2 IL33 inh inactive.
COc1ccc(/C=c2/sc3nc(-c4ccc(Cl)cc4)nn3c2=O)c(OC)c1 was read as ST2 IL33 inh inactive.
Cc1cc(C)n(CCC(=O)N2CCC(=O)NCC2C)c(=O)n1 (stereo not drawn) was read as ST2 IL33 inh inactive.
Screening CN(CCCC(=O)O)c1nc(-c2cccc([N+](=O)[O-])c2)cs1 returned ST2 IL33 inh inactive.
CC(c1ccc(-c2ccc3sc(N)nc3c2)cc1)N1CCOCC1 (stereo not drawn) was read as ST2 IL33 inh inactive.
For OCCCn1c(-c2ccccc2)csc1=Nc1ccccc1 the results were ST2 IL33 inh 61.0%*.
Cc1ccc(S(=O)(=O)N(c2ccccc2N2CCOCC2)C(F)F)cc1 was read as ST2 IL33 inh inactive.
For CCOc1ccc(C(=O)N2CCC(n3nc(C)cc3C)C2)o1 (stereo not drawn) the results were ST2 IL33 inh inactive.
Screening CCCCOc1ccc(S(=O)(=O)N2CCSC2c2ccc([N+](=O)[O-])cc2)cc1 (stereo not drawn) returned ST2 IL33 inh inactive.
`CCNc1ccc(N)c(C)c1C` gave ST2 IL33 inh 79.0%*.
`Cc1c(C=O)c2ccccc2n1CC(=O)N1CCCc2ccccc21` gave ST2 IL33 inh inactive.
Screening CCOC(=O)C1(CCOc2ccccc2)CCCN(C(=O)c2csc(C)n2)C1 (stereo not drawn) returned ST2 IL33 inh inactive.
For COc1ccc(C(=O)Nc2cc(C(=O)Nc3cc(Cl)ccc3Cl)ccc2OC)cc1 the results were ST2 IL33 inh inactive.
COc1cc(C2Oc3ccccc3C=C2[N+](=O)[O-])ccc1OCc1ccccc1 (stereo not drawn) was read as ST2 IL33 inh 46.0%*.
`CCN(CC)C(=O)C1CCCN(Cc2ccc(Cl)c(Cl)c2)C1` (stereo not drawn) gave ST2 IL33 inh inactive.
Screening Cc1cc[n+](C2C(c3ccc(Br)cc3)C(C#N)=C([S-])NC2(O)C2CC2)cc1 (stereo not drawn) returned ST2 IL33 inh 55.0%*.
Screening Cc1nc2ccccc2c(=O)n1CCCO returned ST2 IL33 inh inactive.
`CC1CCc2cc(F)ccc2N1C(=O)Nc1ccc([N+](=O)[O-])cc1` (stereo not drawn) gave ST2 IL33 inh inactive.
Screening CC(=O)c1[nH]c(C)c(C(=O)N2CC[C@@H](c3sccc3C)[C@H](O)C2)c1C returned ST2 IL33 inh inactive.
